# From PubChem BioAssay (Tox21)
# Values joined by “and” are separate entries in the source; they are usually repeats but may differ in a detail not shown here. Equal values may be shown once. Results filed as inconclusive are left out. A call without a number means that no potency is given here. More than one record can exist for a structure, and the calls need not agree. Active and inactive are the calls of the source. Calls follow the shape of the dose curve; as a rule, active = well fitted cell-killing curve with a large enough effect in the repeat runs; inconclusive = weak or mixed curves, or effect the other way; inactive = flat fitted curve, though single readings scatter.
# Experiment: qHTS RealTime-Glo MT Cell Viability Assay in HepG2 cells - 40 hour (AID 1224870); also: nearly all actives have a fitted effect of over 50% in size
# Details: RealTime-Glo luminescence; series mostly up to 76.8 µM
# Text: National Center for Advancing Translational Sciences [NCATS]
# NIH Chemical Genomics Center [NCGC]
# U.S. Environmental Protection Agency [EPA]
# National Institutes of Environmental Health Sciences [NIEHS]
# National Toxicology Program [NTP]
# U.S. Food and Drug Administration [FDA]
# Measure of cell viability is critical in the cell-base assay. Analysis of cell viability is necessary for the characterization of cell responses to cytotoxic drugs and environmental stress. A RealTime-Glo MT Cell Viability Assay to monitor cell viability in real time of continues cell culture during 40 hours of compound treatment was used to screen Tox21 10K library compounds in HepG2 cells. The RealTime-Glo MT Cell Viability Assay is a nonlytic, homogeneous, bioluminescent method to measure cell viability in real time using a simple, plate-based method. The assay involves adding NanoLuc luciferase and a cell-permeant prosubstrate to cells in culture. Viable cells reduce the proprietary prosubstrate to generate a substrate for NanoLuc luciferase. This substrate diffuses from cells into the surrounding culture medium, where it is rapidly used by the NanoLuc Enzyme to produce a luminescent signal. The signal correlates with the number of viable cells, making the assay well suited for cytotoxicity studies.
# Tox21 Assay Protocol Summary:
# The mixture of HepG2 cell suspension and reagents were dispensed at 600cells/6 ul/well in 1536-well tissue culture treated black solid bottom plates using a Multidrop dispenser. After the assay plates were incubated at a 37 C/5% CO2 incubator for 5 hours, 23 nL of compounds dissolved in DMSO, positive and negative controls was transferred to the assay plate by a pintool work station. The plates were incubated at 37 C for 40 hours. The luminescence intensity were measured at 0h, 8h, 16h, 24h, 32h and 40h time points using ViewLux plate reader during compound treatment.
# Potency is read from the fitted curve at half-maximal effect.
row,SMILES,Potency
1,O=C(Nc1ccc(Oc2ccc(Cl)cc2)c(Cl)c1)c1cc(I)cc(I)c1O,inactive
2,CN(C)C(=O)C1(N2CCCCC2)CCN(CC[C@@]2(c3ccc(Cl)c(Cl)c3)CN(C(=O)c3ccccc3)CCO2)CC1,18.2 µM (active)
3,CC(=O)N1CCN(c2ccc(OC[C@H]3CO[C@](Cn4ccnc4)(c4ccc(Cl)cc4Cl)O3)cc2)CC1,54.9 µM (active)
4,Clc1ccccc1C(c1ccccc1)(c1ccccc1)n1ccnc1,24.5 µM (active) and inactive
5,COC(=O)c1cc(Cl)ccc1OC,inactive
6,CNC(=O)c1ccccc1,inactive
7,Cn1cc(C(=O)[C@@H]2CCc3nc[nH]c3C2)c2ccccc21,inactive
8,N#CSc1ccc(N)c([N+](=O)[O-])c1,inactive
9,Nc1ccccc1O,inactive
10,[Cl][Bi]([Cl])([c]1ccccc1)([c]1ccccc1)[c]1ccccc1,7.71 µM (active)
11,CC(C)=CCOc1ccc(/C=C/C(=O)c2ccc(OCC=C(C)C)cc2OCC(=O)O)cc1,inactive
12,C=C(C)C(=O)OCC[N+](C)(C)C,inactive
13,CCOC(=O)O[C@]1(C(=O)OCCl)CC[C@H]2[C@@H]3CCC4=CC(=O)C=C[C@]4(C)[C@H]3[C@@H](O)C[C@@]21C,inactive
14,CCOC(=O)O[C@H](C)OC(=O)c1ccc2c(c1)cc(C(=O)NC1CCN(C(C)C)CC1)n2Cc1cc(-c2ccc(Cl)s2)on1,10.2 µM (active)
15,CCCCCCCC(=O)[O-].CCCCCCCC(=O)[O-].[Zn+2],inactive
16,O=C(c1ccc(F)cc1)C1CCN(CCn2c(=O)[nH]c3ccccc3c2=O)CC1,inactive
17,CN(C)CCCOC1(Cc2ccccc2)CCCCCC1,inactive
18,CCCCCCCCCOC(=O)c1ccc(O)cc1,inactive
19,CCCC/C=C/CCCCO,inactive
20,C[C@]12CCC(=O)C=C1CC[C@@H]1[C@@H]2[C@@H](O)C[C@@]2(C)[C@H]1CC[C@]2(O)C(=O)COC(=O)CCC(=O)O,inactive

row,SMILES,Potency
1,CN(C)[C@@H]1C(=O)C(C(N)=O)=C(O)[C@@]2(O)C(=O)C3=C(O)c4c(O)ccc(Cl)c4[C@@H](O)[C@H]3C[C@@H]12,inactive
2,CC[C@H](c1ccc(O)cc1)[C@@H](CC)c1ccc(O)cc1,inactive
3,CCc1oc2ccccc2c1C(=O)c1cc(Br)c(O)c(Br)c1,inactive
4,OC1(c2ccc(Cl)c(C(F)(F)F)c2)CCN(CCCC(c2ccc(F)cc2)c2ccc(F)cc2)CC1,9.52 µM (active)
5,Cc1cc(O)c(C(C)(C)C)cc1Sc1cc(C(C)(C)C)c(O)cc1C,48.9 µM (active)
6,O=C(NO)C1(NS(=O)(=O)c2ccc(Oc3ccc(F)cc3)cc2)CCOCC1,inactive
7,CC(C)(C)c1ccc(C(=O)O)cc1,inactive
8,COc1cc(-c2nc(NC(=O)c3cc4cc(C)cc(C)c4n3CC(=O)O)sc2CCC2CCCCC2)c(OC)cc1Cl,40 µM (active)
9,Cc1nc(-c2ccc3c(c2)CCN(CCC2CCC(NC(=O)/C=C/c4ccc(F)cc4)CC2)CC3)no1 (stereo not given),inactive
10,CCC(C)(C)C1CCCCC1OC(C)=O (stereo not given),inactive
11,O=C(Nc1cccc([N+](=O)[O-])c1)c1cc2ccccc2cc1O,inactive
12,C[n+]1cc2c3c(ccc2c2ccc4cc5c(cc4c21)OCO5)OCO3,1.04 µM (active)
13,Nc1c2ccccc2nc2ccccc12,24.2 µM (active) and 13.4 µM (active)
14,Nc1ccc2cc(S(=O)(=O)O)cc(O)c2c1N=Nc1ccccc1C(F)(F)F,inactive
15,Cc1cccc2c1cc1ccc3cccc4ccc2c1c34,inactive
16,COc1cc(/C=C/C(=O)O[C@H]2CC[C@]34C[C@]35CC[C@]3(C)[C@@H]([C@H](C)CCC=C(C)C)CC[C@@]3(C)[C@@H]5CC[C@H]4C2(C)C)ccc1O,inactive
17,Cc1cc(N)c(S(=O)(=O)O)cc1Cl,inactive
18,CCCCCCCCCCCC[N+](C)(C)CCCCCCCCCCCC,6.92 µM (active)
19,O=C(O)c1c(Cl)cccc1Cl,inactive
20,CCCCN1CCCC[C@H]1C(=O)Nc1c(C)cccc1C,inactive
